# Reference: PubChem BioAssay (NCI)
# Compounds without any hit were thinned out: in the full panel of roughly 83,000, 20% have a hit.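 Cell lines were cultured in 96-well plates, exposed to a single compound concentration, and assessed for percent growth 48 hours later.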 Unmarked numbers belong to inactive results. Calls of active or inactive are those of the source. Rule for the calls: active = growth percent below 10; inactive = the rest.
# Legend:
# Assay in all cases: NCI-60 one-dose screen, 48 h (100 = growth as untreated, 0 = no growth, -100 = all killed)
# Conditions in all cases: 10 µM unless noted
# NCI-H23 lung = system: NCI-H23 lung
# NCI-H226 lung = system: NCI-H226 lung
# NCI-H322M lung = system: NCI-H322M lung
# HOP-62 NSCLC = system: HOP-62 NSCLC
# NCI-H460 lung = system: NCI-H460 lung
# HOP-92 NSCLC = system: HOP-92 NSCLC
# NCI-H522 lung = system: NCI-H522 lung
# A549/ATCC NSCLC = system: A549/ATCC NSCLC
# 786-0 renal = system: 786-0 renal
# COLO 205 colon = system: COLO 205 colon
Compound,growth (NCI-H23 lung),growth (NCI-H226 lung),growth (NCI-H322M lung) [%],growth (HOP-62 NSCLC),growth (NCI-H460 lung),growth (HOP-92 NSCLC),growth (NCI-H522 lung),growth (A549/ATCC NSCLC),growth (786-0 renal),growth (COLO 205 colon)
Nc1cc2c(cc1C(=O)c1cccc(F)c1)OCCO2,95.4%,91.4%,98.5,95%,104%,72.9%,87.3%,91.6%,94%,111%
COc1ccc(NC(=O)c2cc(OC)c(OC)c(OC)c2)cc1O,52.2%,99.9%,68.2,35.1%,17.2%,37.4%,-41% (active),48.6%,38.5%,40.4%
COc1ccc(-c2cc(-c3ccccc3)nc(SCCCC(=O)NO)n2)cc1OC,-2.44% (active),10.4%,17.1,5.03% (active),1.88% (active),-10.6% (active),-22.8% (active),-17.1% (active),0.761% (active),23.7%
NC1N=C(SCC(=O)N2CCN(c3cc4c(cc3F)c(=O)c(C(=O)O)cn4C3CC3)CC2)NC(=O)/C1=C/c1ccc(Cl)cc1 (stereo not given),103%,106%,107,103%,110%,114%,94.7%,103%,103%,115%
COc1ccc(-c2c(N)n[nH]c2-c2cc(OC)c3c(c2)OCCO3)cc1,87.6%,93.3%,107,78.3%,83%,87.6%,12.5%,56%,88.9%,66.8%
O=C(NCc1cn(Cc2cccc(Oc3ccccc3)c2)nn1)c1cccnc1Nc1ccc(F)cc1,69.4%,88.5%,77.4,59.3%,34.4%,114%,31.3%,59.5%,69.8%,70.7%
CO[C@H]1NC(=O)N(S(=O)(=O)c2ccc(Cl)cc2)[C@@H]1OC,107%,131%,111,93.1%,110%,114%,105%,98.2%,103%,108%
OCCCCCCNc1ncnc2cc(Cl)ccc12,95%,84.1%,105,88.5%,94.2%,74.6%,87.8%,95.6%,100%,103%
Cc1cc(N)n(S(=O)(=O)c2oc(-c3ccccc3)nc2C#N)n1,90.3%,89.6%,98.4,95%,106%,91.5%,24.4%,95.3%,90.1%,-34% (active)
O=C(O)c1cn(C2CC2)c2cc(N3CCN(C(=O)/C=C/c4ccc(Cl)cc4)CC3)c(F)cc2c1=O,86.8%,91.5%,71.5,80.8%,58.7%,57.4%,75.1%,77.4%,76.4%,98.9%
C=C[C@@H]1C[C@@H]2Cc3cc(F)ccc3N1O2,103%,120%,137,102%,112%,105%,98.7%,95.3%,111%,123%
CCOC(=O)c1cn2c3c(cccc3c1=O)C(=O)/C(=C/c1cccc(Cl)c1Cl)C2,93%,83%,97.4,81.8%,107%,63.8%,73.1%,98.2%,90.6%,117%
Cn1ncc2c(Sc3ccc(Cl)cc3)ncnc21,93.6%,108%,86.5,111%,92.9%,25.8%,21.4%,93.1%,98.8%,90.8%
Fc1ccc(Nc2ncnc3ccc(-c4cnc5[nH]ccc5c4)cc23)cc1Cl,36.1%,4.94% (active),19.2,29.1%,-58.9% (active),-5.43% (active),-33.3% (active),-50.1% (active),-44.1% (active),11%
